Measurements: PubChem BioAssay AID743397 (Broad Institute, 2014)
About 330 (0.097%) of roughly 340,000 compounds were called active.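 How the source made its calls: active means mean replicate inhibition of at least 30% and at least 1% of replicates passing that level; inconclusive means only one of the two criteria is met; inactive means neither criterion is met.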 This excerpt belongs to a sample that is enriched for actives.

Test system: Voltage-dependent L-type calcium channel subunit alpha-1D (CaV1.3) ICDI/IQ interaction
Experiment: Disruptors of the CACNA1D IQ motif to Ca2+-dependent inactivation inhibitor domain association, primary screening, Förster resonance energy transfer in intact living cells, one concentration (AID 743397);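 further: 0% = median of the neutral control wells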
Details: HEK cells, CFP/YFP FRET ICDI-IQ, plate reader, 10 min; at 12.3 µM; hits give high values; percent FRET-ratio fall versus neutral wells

inhibition, inactive:
OC(c1ccccc1)(c1ccccc1)C1CCN(CCCOc2ccc(-c3ccsc3)cc2)CC1 -9.67%, C=CC[C@]12C[C@@]3(O[C@H](c4ccc(C(F)(F)F)cc4)N=C3C[C@H](c3ccc(OC)cc3)[C@H]1C)N(C1CCN(Cc3ccccc3)CC1)C2=O -3.62%, COc1ccc(NC(=O)N(C)C[C@@H]2OCCCC[C@@H](C)Oc3ccc(NC(=O)NC4CCCCC4)cc3C(=O)N([C@H](C)CO)C[C@@H]2C)cc1 -5.46%, Cc1nc2c(OCc3ccc(Cl)cc3Cl)cccn2c1N(C)CC1CC1 -6.39%, COCc1cc(N2CCN(C(=O)OC(C)(C)C)C[C@@H]2C)ccc1N1CCN(Cc2ccccc2)[C@H](C)C1 -8.69%, COc1ccc(C2CC(c3cccs3)=NN2C(=O)CSc2nncs2)cc1OC (centres undefined) -3.4%, COC(=O)C1=C(C)N(Cc2ccccc2C(F)(F)F)C(=NCc2ccc(C(F)(F)F)cc2)NC1c1ccc(F)cc1 (centres undefined) -9.8%, CC(C)[C@H]1COCCS(=O)(=O)N1Cc1ccccc1-c1cccc2c1sc1ccccc12 -4.21%, CCOc1ccccc1C(=O)N1CCC[C@@H]1C(=O)N1CCC[C@H]1C(=O)NCc1ccccc1 -4.37%, COC(=O)C(C(=O)OC)c1ccccc1NS(=O)(=O)c1cccc2ccccc12 -10.7%, CC(C)[C@@H](C)/C=C/[C@@H](C)[C@H]1CC[C@@H]2[C@]1(C)CCC1[C@]23C=C[C@]2(C[C@@H](O)CC[C@]12C)N(c1ccc([N+](=O)[O-])cn1)O3 (some centres undefined) -8.61%, C=CCN1C(=O)N(Cc2ccccc2)c2ccccc2S1(=O)=O -4.73%, CC1(C)OC(=O)C2=C(CC(CCc3ccccc3)OC2c2ccc(Cl)cc2)O1 (centres undefined) -9.52%, COC(=O)C1=C(C)N(Cc2ccc(C(F)(F)F)cc2)C(=NCc2ccccc2)NC1c1ccccc1C(F)(F)F (centres undefined) -9.62%, CC(=O)Nc1ccc(OC(=O)COc2ccc(Br)cc2)cc1 -4.58%, COCCCNC(=O)C[C@H]1C[C@@]2(C(=O)OC)C(=C[C@H](C(C)(C)C)O[C@@H]2C)N(Cc2ccc3c(c2)OCO3)C1=O -3.83%, Cc1[nH]nc2c1C(c1ccc(Br)cc1)NC2=O (centres undefined) -4.02%, COC(=O)C1=C(C(=O)OC)C2C=C(C(C)C)C1C(=O)C2(C)O (centres undefined) -3.68%, Cc1nc(NC(=O)C(C)(C)C)sc1[N+](=O)[O-] -3.6%, CC(=NNC(N)=O)c1ccc(Cl)c(-n2cccc2)c1 -7.9%, COC(=O)N1Cc2ccnnc2CC1c1ccccc1Br (centres undefined) -4.44%, COC(=O)C1=C(C)N(Cc2ccc(F)cc2)C(=S)NC1c1cccc(Cl)c1 (centres undefined) -2.29%, COC(=O)C1=C(C)N(Cc2ccccc2C(F)(F)F)C(=NCC2CC2)NC1c1cccc(Cl)c1 (centres undefined) -11.5%, Cc1noc(C)c1NC(=O)Nc1ccc2c(c1)C(=O)N([C@H](C)CO)C[C@H](C)[C@H](CN(C)Cc1ccncc1)OCCCC[C@@H](C)O2 -5.78%, Nc1[nH]c(C(=O)c2ccc(Br)cc2)c(-c2ccc3c(c2)OCO3)c1C(=O)NCCc1c[nH]c2ccccc12 -16.2%, COC(=O)[C@]12C[C@H](CC(=O)NCc3ccc(C)o3)C(=O)N(CCC3=CCCCC3)C1=C[C@H](C(C)(C)C)O[C@@H]2C -11.3%, CCc1c(-c2ccccc2OC)ncn1CCc1ccccc1OC -9.61%, CN(C)C(=O)N1CCN(C(=O)[C@@H](Cc2ccccc2)NC(=O)[C@H]2O[C@@H](n3ccc(N)nc3=O)[C@H](O)[C@@H]2O)CC1 -3.39%, C=CCN=C1NC(c2ccccc2)C(C(=O)OC)=C(C)N1Cc1ccc(C(F)(F)F)cc1 (centres undefined) -6.18%, CCCCNc1cccc2c1S(=O)(=O)N[C@@H](C)CO2 -5.83%, CCN(CC)CCOCCOc1ccc(Cl)c2ccccc12 -5.65%, O=S1(=O)c2c(cccc2N2CCCC2)O[C@H](COCc2ccccc2)CN1C1CC1 -7.56%, CC(C)CNc1cccc2c1S(=O)(=O)N[C@H](CC(C)C)CO2 -5.08%, Clc1cccc2c1C1CC2CCN1Cc1ccccc1 (centres undefined) -3.78%, CCOc1ccc(C2C3=C(CCCC3=O)N(CC(=O)O)C3=C2C(=O)CCC3)cc1 -13.8%, O=C(N[C@H](Cc1ccccc1)C(=O)N1CCCN(Cc2cccs2)CC1)[C@H]1O[C@@H](n2ccc(=O)[nH]c2=O)[C@H](O)[C@@H]1O -3.41%, O=C(C(=O)N1CCC(CNS(=O)(=O)Cc2ccccc2)CC1)c1cc2ccccc2o1 -8.57%, COc1cncc(-c2cnc3sc(NCCc4ccccn4)nn23)c1 -4.67%, CCOC(=O)Cn1c2c(n(-c3ccc(F)cc3)c1=O)C=C(c1ccccc1)[C@@H](C)C(C(=O)N(C)C1CCCCC1)=C2 -5.25%, COC(=O)c1c(-c2ccc(OC)cc2)c2c(c3c4ccccc4n(S(=O)(=O)c4ccc(C)cc4)c13)C(=O)N(C)C2 -10.3%, Cc1cccc(N2CCN(C(=O)C3CCN(S(=O)(=O)c4cnc[nH]4)CC3)CC2)c1C -5.87%, C[C@H](CO)N1C[C@H](C)[C@@H](CN(C)C(=O)Nc2ccccc2F)OCc2cn(nn2)CCCC1=O -4.14%, COC(=O)Cc1nnn2c1[C@H](C)[C@H](c1ccccc1Br)OCC2 -6.7%, COC(=O)c1cc2c(c3c4cc(F)ccc4n(S(=O)(=O)c4ccccc4)c13)C(=O)N(Cc1ccccc1OC)C2 -8.18%, O=C(N[C@H](C(=O)N1CCC[C@H]1C(=O)NCCc1ccccc1Cl)c1ccccc1)c1ccccc1 -4.64%, CC(=O)c1ccc(-c2cnc3c(NC=O)cc(-c4cccc(NS(C)(=O)=O)c4)cn23)cc1 -5.47%, CC(C)(C)n1nc(C2CC2)c(Br)c1NC(=O)c1ccccc1F -11.7%, O=C(Nc1cccc([N+](=O)[O-])c1)Nn1cnnc1 -5.3%, Cc1ccc(N)cc1CN1CCN(c2ncc(Cc3ccccc3)cn2)CC1 -2.7%, C[C@H](O)[C@@H]1CN2CCc3ccc(-c4ccc5c(c4)OCO5)cc3[C@@H]2C[C@@H]1N(C)C(=O)C1CCCCC1 -2.76%, COC(=O)Cc1nnn2c1[C@H](C)[C@@H](OC)c1cc(Br)ccc1-2 -5.26%, CCCCCn1c(=O)c(C(=O)OCC)c(Cl)c2ccccc21 -4.21%, COC(=O)[C@]12C[C@H](CC(=O)NCCC(C)C)C(=O)N(CCc3ccc(OC)c(OC)c3)C1=C[C@H](C(C)(C)C)O[C@@H]2C -8.8%, CC(=O)N1C[C@@H](CO)[C@@H](N(C)C(=O)C(C)(C)C)C[C@H]1c1ccccc1Br -3.95%, N#Cc1c(N)sc2c1CCN(C(=O)OCc1ccccc1)C2 -7.05%, CC(=O)C1=C(C)N(Cc2ccccc2)C(=S)NC1c1cccc(Br)c1 (centres undefined) -5.09%, C[C@H]1CN([C@@H](C)CO)C(=O)CCCn2nncc2CO[C@@H]1CN(C)C(=O)Nc1ccc(N2CCN(C)CC2)cc1 -5.58%, CCOC(=O)[C@]12CCC=C1N(Cc1ccco1)C(=O)[C@H](CC(=O)NCc1cccc(C(F)(F)F)c1)C2 -5.22%, COc1ccccc1Cc1c(-c2ccc(F)cc2)nc2ccc(C)cn12 -8.77%, COc1cccc(NC(=O)N(C)C[C@@H]2OCc3cn(nn3)CCCC(=O)N([C@@H](C)CO)C[C@H]2C)c1 -4.88%, COC(=O)c1cc2c(c3c4ccccc4n(S(=O)(=O)c4cccc(C)c4)c13)C(=O)N(Cc1ccccc1)C2 -4.46%, CCN1C(=O)N[C@@H]2C[C@H](C(=O)N3CCCC3)[C@H](C)[C@H](c3ccccc3)C[C@@H]21 -3.87%, CC1CCN(C(=O)c2ncn3c2C(=O)N[C@@H](C)C3)CC1 -3.16%, O=C(C(=O)N1CCC(CNC(=O)c2cccnc2Cl)CC1)c1cccs1 -10.2%, COc1cccc(CNC(=O)[C@H]2CCCN2C(=O)[C@H]2CCCN2C(=O)c2ccc(F)cc2)c1 -5.95%, CCCCCCCCN1C(=O)[C@@H](CC(=O)NCc2ccccc2)C[C@@]2(C(=O)OC)C1=C[C@H](C(C)(C)C)O[C@@H]2C -8.36%, COc1ccc(C2=CN(Cc3ccccc3)C(c3ccc(OC)cc3)CC2=O)cc1 (centres undefined) -3.32%, COC(=O)[C@]12C[C@H](CC(=O)NCc3ccccc3)C(=O)N(CCC3=CCCCC3)C1=C[C@H](C(C)(C)C)O[C@@H]2C -8.62%, CN[C@H]1C[C@H]2c3[nH]c4c(-c5ccccc5)cccc4c3CCN2C(=O)[C@H]1[C@H](C)O -3.8%, COC(=O)[C@@]12C[C@@H](CC(=O)N3CCC(c4ccccc4)CC3)C(=O)N(Cc3ccccc3)C1=CCC(C)(C)C2 -9.64%

inhibition, active:
c1ccc2cc3c(NCCN4CCOCC4)ccnc3cc2c1 147%, COc1cccc(N2CCN(C(=O)C3CCCN(S(=O)(=O)c4cnc[nH]4)C3)CC2)c1 (centres undefined) 46.8%, CCc1cccc(OC2OC(CO)C(O)C(O)C2NC(C)=O)c1 (centres undefined) 107%, Cc1cc(OC(=O)c2ccccc2Cl)ccc1N1C(=O)CCC1=O 66.2%
